{"source": "PubChem BioAssay (NCATS)", "note": "Active and inactive are the calls of the source. Calls come from the whole dose curve; as a rule, active = well fitted curve in the direction sought with a large enough effect; inconclusive = small, poorly fitted or top-dose-only effect, or another doubt; inactive = no such curve, though single readings can be large or run the other way."}
{"target": "Thyrotropin receptor (Homo sapiens) (UniProt P16473)", "sequence (P16473 whole entry, looked up)": "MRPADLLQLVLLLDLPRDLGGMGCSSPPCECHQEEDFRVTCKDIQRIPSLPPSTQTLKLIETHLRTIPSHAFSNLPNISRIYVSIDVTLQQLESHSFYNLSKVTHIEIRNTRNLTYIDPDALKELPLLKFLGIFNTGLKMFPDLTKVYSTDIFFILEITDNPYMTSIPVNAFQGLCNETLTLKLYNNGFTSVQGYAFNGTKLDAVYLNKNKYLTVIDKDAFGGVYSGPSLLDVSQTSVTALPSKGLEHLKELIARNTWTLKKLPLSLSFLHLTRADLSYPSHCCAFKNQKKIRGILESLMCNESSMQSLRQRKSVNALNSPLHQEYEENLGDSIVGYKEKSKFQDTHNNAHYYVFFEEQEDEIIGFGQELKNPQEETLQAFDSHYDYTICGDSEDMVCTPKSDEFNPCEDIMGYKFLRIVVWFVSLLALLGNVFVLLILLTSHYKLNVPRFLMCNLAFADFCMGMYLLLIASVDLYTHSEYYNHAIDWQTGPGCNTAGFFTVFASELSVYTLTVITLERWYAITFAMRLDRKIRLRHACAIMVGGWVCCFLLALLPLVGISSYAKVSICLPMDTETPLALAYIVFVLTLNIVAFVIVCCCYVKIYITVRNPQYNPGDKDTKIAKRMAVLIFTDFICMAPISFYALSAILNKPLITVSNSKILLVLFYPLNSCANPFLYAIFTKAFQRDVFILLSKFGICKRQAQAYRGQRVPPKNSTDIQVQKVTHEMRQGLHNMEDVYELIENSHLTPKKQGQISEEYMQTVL", "experiment": "qHTS Assay for Antagonists of the Thyroid Stimulating Hormone Receptor (AID 488980)", "conditions": "TSHR-expressing cells, cAMP antagonist read-out; series mostly up to 57.5 µM", "text": "TSH is an alpha/beta heterodimeric glycoprotein hormone secreted from the anterior pituitary gland which belongs to the glycoprotein hormone family. The actions of TSH are mediated by a seven-transmembrane receptor, which upon TSH binding couples preferentially to the G-alpha (s) protein (Gs), resulting in activation of adenylate cyclase and increase in cyclic adenosine 3', 5' monophosphate (cAMP). The TSH receptor (THSR) is mainly expressed in thyroid follicular cells and regulates their growth and function. This cell based assay was conducted on a TSHR transfected HEK 293 cell line, measuring cAMP stimulation using antibody-based Homogeneous Time Resolved Fluorescence (HTRF).\nOur goal is to identify small molecules that will inhibit (antagonize) the thyroid-stimulating hormone receptor (TSHR), a member of the 7 transmembrane-spanning receptor (7TMR) family of cell surface receptors. TSHR-mediated hyperthyroidism is important in thyroid pathology. The development of small molecule antagonists of TSHR may lead to therapeutic approaches for TSHR-mediated hyperthyroidism caused by constitutively activating mutations or stimulating auto-antibodies associated with Graves' disease. Graves' disease is the leading cause of hyperthyroidism and is caused by autoantibodies that stimulate TSHR (TsAbs) causing thyroid growth and unregulated overproduction of thyroid hormones and existing treatments have liabilities (agranulocytosis). In addition, TSHRs are known to be expressed in multiple extrathyroidal tissues including bone, brain, kidney, testis, fat and cells of the immune system but the role of the TSHR in these tissues is not clear. Therefore, TSHR antagonists/inverse agonists could be used as probes of extrathyroidal TSHR function. Finally, TSHR inverse agonists, which are a subclass of antagonists that inhibit agonist-independent (or basal or constitutive) TSHR signaling, could be used to inhibit TSH-independent signaling in patients with recurrent or metastatic thyroid cancer who are receiving thyroid hormone to suppress TSH.\nAn anti cAMP antibody contains a fluorescent cryptate tag (excitation 337 nm; emission 620 nm) and the acceptor is cAMP-d2 (excitation 620 nm; emission 665 nm). When antibody and cAMP-d2 interact and are excited by a 337 nm light, a FRET occurs resulting in emission at 665 nm. The assay is competition between cAMP-d2 and cAMP (from the cell lysate). The homogeneous protocol allows for one step dispense after stimulation that is automation friendly.\nStep, Parameter, Value, Description\n1, Cells, 3 uL, 2000 TSHR freshly harvested cells/well 1536 TC treated White solid bottom plate (Cells resuspended in 10 mM HEPES buffered HBSS and 70 uM RO 20-1724)\n2, Compound, 23 nL, Libraries and controls\n3, Compound, 1 uL, EC80 TSH (4 nM final)\n5, Reagent, 2 uL, cAMP antibody diluted 1:20 in lysis buffer\n6, Time, 30 minutes, Room temperature\n7, Detector, HTRF settings, Viewlux"}
{"smiles": "C[C@](N)(Cc1ccc(O)cc1)C(=O)O", "outcome": "inactive"}
{"smiles": "Nc1cc(=O)[nH]c(N)n1", "outcome": "inactive"}
{"smiles": "O=C1N=C(O)CN1/N=C/c1ccc(-c2ccc([N+](=O)[O-])cc2)o1", "outcome": "inactive"}
{"smiles": "CCN(CC)CCNC(=O)c1cc(Cl)c(N)cc1OC", "outcome": "inactive"}
{"smiles": "CN1CCN(C2Cc3ccccc3Sc3ccc(Cl)cc32)CC1", "note": "(stereo not given)", "outcome": "inactive"}
{"smiles": "CC(CN1c2ccccc2Sc2ccccc21)N(C)C", "note": "(stereo not given)", "outcome": "inactive"}
{"smiles": "CNC(=O)Oc1ccc2c(c1)[C@]1(C)CCN(C)[C@@H]1N2C", "outcome": "inactive"}
{"smiles": "CC(C)NC[C@H](O)c1ccc(O)c(O)c1", "outcome": "inactive"}
{"smiles": "C[C@H]1O[C@@H](n2cc(F)c(=O)[nH]c2=O)[C@H](O)[C@@H]1O", "outcome": "inactive"}
{"smiles": "CCN(CC)CCCC(C)Nc1c2ccc(Cl)cc2nc2ccc(OC)cc12", "note": "(stereo not given)", "outcome": "inactive"}
{"smiles": "CNCCCC1c2ccccc2C=Cc2ccccc21", "outcome": "inactive"}
{"smiles": "OCCN1CCN(CCCN2c3ccccc3Sc3ccc(Cl)cc32)CC1", "outcome": "inactive"}
{"smiles": "CN(C)CCCN1c2ccccc2CCc2ccccc21", "outcome": "inactive"}
{"smiles": "Cc1cc(N)c2ccccc2[n+]1CCCCCCCCCC[n+]1c(C)cc(N)c2ccccc21", "outcome": "inactive"}
{"smiles": "CCCn1cnc2c1c(=O)n(CCCCC(C)=O)c(=O)n2C", "outcome": "inactive"}
{"smiles": "COc1ccc(Cl)cc1C(=O)NCCc1ccc(S(=O)(=O)NC(=O)NC2CCCCC2)cc1", "outcome": "inactive"}
{"smiles": "CC(CN(C)C)CN1c2ccccc2CCc2ccccc21", "note": "(stereo not given)", "outcome": "inactive"}
{"smiles": "CN(C)CCCN1c2ccccc2Sc2ccc(Cl)cc21", "outcome": "inactive"}
{"smiles": "CC1=C(CC(=O)O)c2cc(F)ccc2/C1=C\\c1ccc(S(C)=O)cc1", "note": "(stereo not given)", "outcome": "inactive"}
{"smiles": "CN(C)CCC=C1c2ccccc2CCc2ccccc21", "outcome": "inactive"}
{"smiles": "CCCCCCCCCCCCCCCC(=O)NCCO", "outcome": "inactive"}
{"smiles": "CNCCC(Oc1ccc(C(F)(F)F)cc1)c1ccccc1", "note": "(stereo not given)", "outcome": "inactive"}
{"smiles": "CN(C)CC[C@@H](c1ccc(Cl)cc1)c1ccccn1", "outcome": "inactive"}
{"smiles": "CCN(CC)CCOC(=O)C1(C2CCCCC2)CCCCC1", "outcome": "inactive"}
{"smiles": "CC(C)(C)c1onc(OCP(=O)(O)O)c1CC(N)C(=O)O", "note": "(stereo not given)", "outcome": "inactive"}
{"smiles": "N=c1c[n+](N2CCOCC2)[n-]o1", "outcome": "inactive"}
{"smiles": "COC(=O)C1=C(C)NC(C)=C(C(=O)OC)C1c1ccccc1[N+](=O)[O-]", "outcome": "inactive"}
{"smiles": "CC(C)(C(=O)O)c1ccc(C(O)CCCN2CCC(C(O)(c3ccccc3)c3ccccc3)CC2)cc1", "note": "(stereo not given)", "outcome": "inactive"}
{"smiles": "C=Cc1c(C)c2cc3[nH]c(cc4nc(cc5nc(cc1[nH]2)C(C)=C5CCC(=O)O)C(CCC(=O)O)=C4C)c(C)c3C=C", "outcome": "inactive"}
{"smiles": "OCc1cc(C(O)CNCCCCCCOCCCCc2ccccc2)ccc1O", "note": "(stereo not given)", "outcome": "inactive"}
{"smiles": "CNCC(O)c1ccc(O)c(O)c1", "note": "(stereo not given)", "outcome": "inactive"}
{"smiles": "CN(C)CCOC(C)(c1ccccc1)c1ccccn1", "note": "(stereo not given)", "outcome": "inactive"}
{"smiles": "C#CCN(C)Cc1ccccc1", "outcome": "inactive"}
{"smiles": "NC(N)=NCCC[C@H](N)C(=O)O", "outcome": "inactive"}
{"smiles": "CSc1ccc2c(c1)N(CCC1CCCCN1C)c1ccccc1S2", "note": "(stereo not given)", "outcome": "inactive"}
